Laboratory results: ChEMBL document CHEMBL3433997, “St. Jude Leishmania screening dataset” (2016)

The molecules below were run against Hexose transporter 1 (Plasmodium falciparum) (UniProt O97467) (assay: ST_JUDE_LEISH: Cytotoxicity at 2uM final concentration against transgenic Leishmania Mexicana promastigotes LmPfHT that are glucose transport deficient and complemented with the Plasmodium falciparum hexose transporter. Activity is measured by DNA content using SYBR green in vitro).
Format: functional
Molecule `O=C(NCc1cccc2ccccc12)[C@@H]1CCCN1C(=O)c1ccc(O)c(-c2ccc(Cl)c(Cl)c2)c1` has an inhibition of 2.59%.
`Cc1nc(C)c(-c2ccc(Cl)cc2)c(O)c1I` was tested, and the inhibition was 2.05%.
`O=S(=O)(Nc1ccc(CCN2CCC(N3CCCCC3)CC2)cc1)c1ccccc1C(F)(F)F` showed an inhibition of 13.4%.
In the case of `COc1ccc(F)cc1-c1ccccc1CNC(=O)c1cnn(-c2ccc([N+](=O)[O-])cc2)c1C(F)(F)F`, the inhibition is reported as 2.84%.
With `COc1cc(Cc2cnc(N)nc2N)cc(OCCCC#N)c1OC` the inhibition was -1.21%.
Work on `CN(CCCCNC(=O)/C=C/c1ccccc1)C1CC2(CCN(C(=O)OC(C)(C)C)CC2)c2ccccc21` (stereo not given) yielded an inhibition of 3.28%.
`CCCc1ccc(-c2csc(NC(=O)c3ccc([N+](=O)[O-])o3)n2)cc1` showed an inhibition of 77.8%.
In the case of `CN(C)CCC1CCCc2ccc(NC(=O)Nc3ccc(-c4ccncc4)c4ccccc34)cc21` (stereo not given), the inhibition is reported as 1.03%.
For `C=CC[C@H](NC(=O)c1ccc(NS(=O)(=O)c2ccc3nc(N)[nH]c(=O)c3c2)cc1)C(=O)OCCCC`, the inhibition was 0.62%.
In the case of `Fc1ccc2[nH]c(-c3ccc(-c4cccc(CN5CCCCC5)c4)cc3)nc2c1`, the inhibition is reported as 1.72%.
`O=S(=O)(c1ccccc1OC(F)(F)F)C1CC2CCC(C1)N2S(=O)(=O)c1cccc(C(F)(F)F)c1` (stereo not given) gave an inhibition of -0.63%.
Molecule `CN1CCCc2ccc(NC(=O)C=Cc3ccc(-c4ccc(F)cc4F)o3)cc2C1` has an inhibition of 0.81%.
For `CCOc1ccc2ccccc2c1CNCCCCCCNCc1c(OCC)ccc2ccccc12`, the inhibition was 6.69%.
Work on `CCS(=O)(=O)Nc1ccc2c(c1)/C(=C(/Nc1ccc(CN3CCCCC3)cc1)c1ccccc1)C(=O)N2` yielded an inhibition of 89.4%.
`Nc1ncc(-c2ccc(Cl)c(Cl)c2)c(N)n1` gave an inhibition of 1.64%.
With `O=C(NCCN1CCCC1)N1CCCN(c2ncnc3cc(-c4ccc(Cl)cc4)sc23)CC1` the inhibition was 1.33%.
With `Cc1nnc2c(NC(=O)NC3CCCC3)cc3cc(-c4ccc(CN5CCCCC5)cc4)ccc3n12` the inhibition was 1.94%.
`O=C(/C=C/c1ccc(Cl)c(Cl)c1)NCCCCCN1CCC(NC(=O)Nc2cc(Cl)ccc2Cl)CC1` was tested, and the inhibition was 8.99%.
With `CCN(CC)CCNc1ccnc2ccc3ccccc3c12` the inhibition was 6.78%.
`Cc1cc(N(C)C2CCN(C)C2)nc(Nc2ccc(Cl)cc2)n1` (stereo not given) showed an inhibition of 8.61%.
Work on `CCOC(=O)c1cnc2c(OC)cc(OC)c(Cl)c2c1Nc1ccccc1` yielded an inhibition of 4.89%.
`FC(F)(F)Oc1ccc(-c2cnc3ccc(NCc4ccncc4)nn23)cc1` showed an inhibition of 3.58%.
For `CCOC(=O)c1cnc2c(C(F)(F)F)cccc2c1Nc1ccc(O)cc1`, the inhibition was 8.44%.
In the case of `OC(CNCc1cccc(Oc2ccc(Cl)cc2)c1)c1cccc(C(F)(F)F)c1` (stereo not given), the inhibition is reported as 1.81%.
In the case of `CCC(CC)C(CC(=O)NC(C)(C)CCc1ccccc1OC)Nc1ccc(C#N)c2ccccc12` (stereo not given), the inhibition is reported as 3.53%.
